Measurements: the supplement of paper PMC6555819

Tests used:
Assay in all cases: PBM binding z-score (relative to random genomic background probes); higher = stronger binding; sequences stand for … in GC…GCGATTGACAGCGTAGAATGAAGG
[1] = system: RARb homodimer (NR concentration 270 nM)
Method in brief: (§1)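 Binding z-scores were set against random background probes. The data came from custom Agilent 4×180K protein-binding microarrays carrying double-stranded probes with 34-nt variable regions, incubated 1 h with ligand-free nuclear receptor dimers. Partner-specific antibodies detected binding, and scanned fluorescence was regression-normalized.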

[2] = system: RARg:RXRa (NR concentration 270 nM, RXRa partner concentration 90 nM)
Method in brief: as §1

[3] = system: RARg homodimer (NR concentration 270 nM)
Method in brief: as §1

[4] = system: RXRa DBDmut IVT, anti-RXR (DBD mutation: RXRa K156A/R161A, NR concentration 90 nM)
Method in brief: as §1

[5] = system: RXRa homodimer (NR concentration 180 nM)
Method in brief: as §1

[6] = system: THRa:RXRa (NR concentration 90 nM, RXRa partner concentration 90 nM)
Method in brief: as §1

[7] = system: THRa homodimer (NR concentration 90 nM)
Method in brief: as §1

[8] = system: VDR homodimer (NR concentration 270 nM)
Method in brief: as §1

[9] = system: VDR:RXRa (NR concentration 270 nM, RXRa partner concentration 90 nM)
Method in brief: as §1

Sequence | PBM binding z-score [1] | PBM binding z-score [2] | PBM binding z-score [3] | PBM binding z-score [4] | PBM binding z-score [5] | PBM binding z-score [6] | PBM binding z-score [7] | PBM binding z-score [8] | PBM binding z-score [9]
CGTCAAAGTTCATGGTAACGTAACAGAAAGCAGC | 4.04 | 5.3 | 5.92 | 4.79 | 4.53 | 1.98 | -0.212 | 4.64 | –
ACAGACAGGTGAGTGAAGGTCACTCAGCTGGACG | 3.64 | 3.32 | 3.72 | -0.197 | 2.89 | 3.41 | 0.198 | 0.819 | –
CGAACTAGGTCACCAGGGCAGTGAAGAGGTTGGA | 3.62 | 4.53 | 5.52 | 1.03 | 3.26 | 3.09 | 1.39 | 0.712 | –
AGTCAAAGTTCATCTGGGTAACGTAAGATATGCT | 4.07 | 5.32 | 5.48 | 4.78 | 4.42 | 2.82 | 0.135 | 4.81 | –
CCTTACGGGTCAAGGTTATCGCACGGGTGGTACG | 3.58 | 5.02 | 5.11 | 1.31 | 5.6 | 3.15 | 1.02 | 1.69 | –
CCTTACGGGTCAAGGTAATAGCACGGGTGGTACG | 2.82 | 4.6 | 4.42 | 0.648 | 4.79 | 2.66 | 0.382 | 0.423 | –
ATATGTAGGTCATCGGGTCATTCAGTTTGCGCAT | 4.63 | 6.21 | 5.6 | 2.92 | 6.72 | 4.16 | 3 | 5.1 | –
GCTGCTAGGTCAGGATGGTCAGCTAACGGGTACG | 2.65 | 2.65 | 3.23 | 0.0831 | 1.18 | 1.7 | 0.189 | 0.124 | –
CGTCCAAGGTCAATTCTAGGTCAGTGAAAGCATT | 5.03 | 7.43 | 6.42 | 3.52 | 4.75 | 4.64 | 3.17 | 2.76 | –
CGTCAAAGTTCAACTAATGTAACGTAAAGCACGC | 3.96 | 5.66 | 6.9 | 4.76 | 4.75 | 3.31 | 0.305 | 4.13 | –
ATGGAAAGGTCGTGAGGTGAGTATACAGAAAGGC | 3.62 | 4.95 | 4.67 | 1.52 | 5.97 | 3.82 | 2.1 | 1.72 | –
TCTAGTTGGTTACGGAGGTCACACACGACGGGTA | 3.79 | 4.2 | 3.66 | 1.12 | 4.33 | 3.52 | 2.49 | 3.21 | –
CGAACTAGGTCAAAGCACAGTGAAAGGCGACGTA | 2.34 | 3.89 | 4.07 | 1.58 | 2.66 | 2.37 | 0.0185 | 0.261 | –
TCTGCTAGGTCAGTTGGGCAGCTAACGAGCTGCC | 1.91 | 2.37 | 3.42 | 0.193 | 0.493 | 1.12 | -0.349 | -0.821 | –
CTAACTAGGTCACAGAGGTCAAAGTCCGTGCGTA | 5.46 | 7.35 | 7.81 | 3.52 | 7.99 | 4.64 | 3.13 | 7.07 | –
ATCGAAAGGTCGTGAAGTGAGTATACAGAAAGGC | 2.17 | 3.85 | 3.56 | 1.38 | 4.35 | 2.18 | 0.0261 | 1.02 | –
CGAACTAGGTCACCAGGACAGTCAAGAGGTTGGA | 3.44 | 4.37 | 5.18 | 1.24 | 3.33 | 3.46 | 1.89 | 0.612 | –
CCTGCTAGTTCAATGGTCAGCTAAAGCAGCTCGC | 1.18 | 0.412 | 0.679 | 2.42 | 0.154 | 0.222 | -0.395 | 0.706 | –
CGAACTAGGTCAGAGGACAGTGAAAGGCGACGTA | 2.41 | 2.82 | 3.91 | 0.547 | 1.54 | 1.76 | 0.433 | -7.91e-05 | –

Sequence | PBM binding z-score [1] | PBM binding z-score [2] | PBM binding z-score [3] | PBM binding z-score [4] | PBM binding z-score [5] | PBM binding z-score [6] | PBM binding z-score [7] | PBM binding z-score [8] | PBM binding z-score [9]
CGTCAAAGTTCAACTAAGGTAACGTATAGCACGC | 4.33 | 5.92 | 6.62 | 4.32 | 4.78 | 5.26 | 1.89 | 4.37 | –
CTATGTAGGTAAAGGGGGTCATTCAGTTTGAAAG | 3.55 | 4.43 | 2.93 | 2.5 | 5.6 | 3.66 | 1.73 | 6.01 | –
CGGACTAGGTCAAAGGACAGTGAAAGGCGACGTA | 2.91 | 3.97 | 4.51 | 1.33 | 3.02 | 2.57 | 0.589 | 0.288 | –
CGAACTAGGTCAAAGGACAGTAAAAGGCGACGTA | 2.85 | 4.05 | 4.79 | 1.33 | 3.25 | 2.75 | 0.556 | 0.392 | –
CGAACTAGGTCAAAGGACAGTGAAAGGCGACGTA | 2.83 | 3.94 | 4.27 | 1.3 | 3.33 | 2.58 | 0.464 | 0.47 | –
TCGAGTAGGTTACGGGGGCATTCGGGGATGAAGA | 2.34 | 3.52 | 2.38 | 1.85 | 2.92 | 4.01 | 1.63 | 3.83 | –
CGTCCAAGGTCAGATAGGTCAGTGAATGCCGAGT | 4.84 | 5.45 | 6.04 | 3.06 | 4.4 | 3.73 | 1.92 | 3.28 | –
CCTACTGGGCCATTCAGAGGTCATTGATCATATG | 3.93 | 4.35 | 2.99 | 1.44 | 3.55 | 3.14 | 1.18 | 3.37 | –
CGTCCGAGGTCAAAGGTCAGTGAAGAGATGACGG | 5.1 | 8.9 | 8.05 | 4.57 | 10.3 | 4.89 | 2.7 | 4.73 | –
CGAACTAGGTCACCAGGACAGTAAAGAGGTTGGA | 3.58 | 4.57 | 5.2 | 1.79 | 3.38 | 3.29 | 1.86 | 0.977 | –
CGAACTAGGCCAAAGGACAGTGAAAGGCGACGTA | 0.837 | 0.441 | 1.2 | -0.376 | 0.196 | -0.277 | -0.915 | -0.627 | –
TTACCAAAGTGAAAGGTCGTTGATGCACGCCTTG | 1.87 | 1.64 | 1.01 | 0.293 | 2.65 | 1.34 | -0.34 | 1.41 | –
CCGAGTAGGTTACGAGGGAGCATTCAGTGCGAAT | 0.337 | 0.625 | 0.53 | 0.00513 | 0.6 | 0.829 | -0.661 | -0.171 | –
CGGACTGGGGCAAAGGTTACCATACTCAGTACGA | 2.31 | 3.75 | 1.9 | 0.0322 | 3.79 | 2.1 | 0.079 | 0.18 | –
ATCGAAAGGTCGTGAGGTGACTATACAGAAAGGC | 3.07 | 4.7 | 3.57 | 1.29 | 5.22 | 3.87 | 1.85 | 0.91 | –
CCTAGTTGGTCAGGTGGTCACACACCGGATATGA | 1.48 | 1.03 | 1.38 | -0.358 | 0.463 | 0.254 | 0.259 | 0.314 | –
ACTAGTAGGCCAAGGGTCACTCAAGATTAGTCCG | 3.88 | 4.22 | 4.21 | 0.602 | 4.54 | 2.6 | 0.197 | 1.36 | –
CCTACTGGGCCACGAAAGGGCATTGATTCAGTGA | 1.74 | 0.854 | 1.12 | -0.586 | 0.314 | 1.07 | -0.645 | -0.334 | –
CGAACTAGGTCAAAGGACGGTGAAAGGCGACGTA | 2.59 | 3.97 | 4.3 | 1.49 | 2.68 | 2.3 | -0.112 | -0.106 | –

Sequence | PBM binding z-score [1] | PBM binding z-score [2] | PBM binding z-score [3] | PBM binding z-score [4] | PBM binding z-score [5] | PBM binding z-score [6] | PBM binding z-score [7] | PBM binding z-score [8] | PBM binding z-score [9]
CAAACTAGGTCACGAAAGGTCAAAGTGGAATGAC | 5.92 | 7.79 | 8.41 | 2.4 | 8.35 | 5.24 | 2.81 | 3.84 | –
CCTTACCGGTCAAGGTTATAGCACGGGTGGTACG | 2.84 | 2.53 | 3.33 | -0.447 | 1.46 | 1.74 | 0.941 | 0.853 | –
CGAGCTAGGTCAAAGGACAGTGAAAGGCGACGTA | 2.82 | 4.31 | 4.87 | 1.29 | 2.99 | 2.3 | 0.253 | 0.416 | –
CGAACTAGGTCGAAGGACAGTGAAAGGCGACGTA | 0.802 | 0.619 | 1.1 | 0.469 | 0.475 | 0.508 | -0.399 | -0.311 | –
CTCGAAAGGTCGTGCTCAGGTGAGTATGCCAAAC | 2.94 | 5.26 | 3.88 | 2.18 | 4.88 | 4.11 | 0.926 | 0.764 | –
CGTCCAAGGGCAGCAGGTCAGTGAAAGCGACGTG | 2.99 | 2.31 | 2.9 | 0.247 | 0.676 | 1.28 | -0.115 | 0.0968 | –
CAAACTAGGTCAAAGGTCAACGTCGAGCCAACCA | 5.12 | 8.91 | 7.98 | 2.88 | 10.3 | 4.98 | 2.1 | 2.86 | –
TGAATGAGGTTTAAGATCAGGGAACGTGGCGTCG | -0.403 | 0.0866 | 0.0198 | -0.0681 | 0.388 | 0.0282 | -0.624 | -0.231 | –
TCGAGGAGGTTACGGGGGCATTCAGGGATGAAGA | 2.61 | 4.51 | 3.37 | 2.51 | 4.12 | 4.31 | 1.88 | 3.86 | –
GCTGCTAGGTCAGGTTGGTCGGCTAACGGGTACG | 2.31 | 2.38 | 3.52 | -0.206 | 0.882 | 1.5 | 0.491 | 0.0919 | –
TCGAGTAGGTTACGGGGTCATTCAGGGATGAAGA | 3.99 | 5.96 | 4.05 | 2.36 | 7.78 | – | 2.5 | 5.89 | 6.34
CCTACTGGGCCAAAAATGTCATTGATGCCGATAA | -0.0192 | -0.247 | 0.087 | -0.297 | -0.234 | -0.288 | -0.816 | -0.383 | –
CGAACTATGTCAAAGGACAGTGAAAGGCGACGTA | 1.14 | 1.08 | 1.39 | -0.18 | 0.00503 | 0.122 | -0.538 | -0.0132 | –
CGACCTAGGTCACCAGGACAGTGAAGAGGTTGGA | 3.51 | 5.3 | 5.83 | 1.6 | 3.92 | 3.44 | 1.53 | 0.503 | –
TTACCAAGGTGAACTGAGGTCGTTGATCCAACTC | 2.38 | 2.52 | 1.54 | 1.71 | 2.63 | 4.93 | 3.07 | 3.63 | –
TCAAGTAGGTTACGGGGGCATTCAGGGATGAAGA | 2.65 | 3.75 | 3.05 | 2.81 | 3.19 | 3.8 | 2.1 | 4.17 | –
CAAACTAGGCCAAGGTCAAAGTCGGTTTGTGCCA | 3.85 | 4.2 | 4.17 | 2.06 | 3.91 | 3.77 | 2.36 | 3.23 | –
ATATGTAGGTGAGGGTCATTCAGAAAGTAGGGAA | 3.13 | 3.24 | 3.06 | 1.67 | 3.67 | 2.56 | 1.31 | 2.76 | –
ATATGTAGGATATCGGGTCATTCAGTTTGCGCAT | 2.18 | 1.75 | 1.44 | 1.12 | 2.23 | 3.15 | 2.18 | 2.6 | –
